Screening results from PubChem BioAssay.
The list is not random: actives were taken first. Their share in the collection is about 2.1%.
TDP43 rescue = qHTS of TDP-43 Inhibitors. TDP-43 expressing yeast growth rescue, BacTiter-Glo, 24 h. Potency, µM (series often up to 46.1 µM), inactives show at the top dose growth rescue (activation), actives largely listed as activators. actives 1.8% (n = 410,000). AID 652104, 2013; further: % of control where 0% means no effect; nearly all actives have a fitted effect of over 50% in size
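In this qHTS, compounds that restore growth of yeast expressing TDP-43 appear as activators. Cells (OD600=0.02, galactose medium, raffinose-pregrown) are incubated with compound 24 hr at 30 deg C and growth is quantified by BacTiter-Glo.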
aSyn yeast inh = qHTS of alpha-syn Inhibitors; Yeast expressing alpha-synuclein, growth rescue, BacTiter-Glo, 24 h; Potency, µM (series often up to 46.1 µM), inactives show top-dose growth rescue (activation), most hits filed as activators; actives 0.14% (n = 370,000); AID 652106, 2013; further: % of control where 0% means no effect; nearly all actives have a fitted effect of over 65% in size
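Screening used galactose-induced yeast with toxic alpha-synuclein levels, exposed to compound for 24 hr at 30 deg C. Cell growth, read with BacTiter-Glo luminescence, gave the measured signal.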
FUS suppressor = qHTS for Suppressors of FUS Proteinopathy: Primary screen using FUS-linked yeast assay. S. cerevisiae FUS-expressing, growth rescue, OD600, 24 h. Potency, µM (highest dose often 76.6 µM), actives largely listed as activators. actives 0.24% (n = 390,000);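 further: plate controls were DMSO vehicle for no effect and reference control for full effect; nearly all actives have a fitted effect of over 55% in size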
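Steps: raffinose overnight preculture; dilution to OD 0.005 in 2% galactose minimal medium; compound addition (concentration series); 24hr at 30C, 99% humidity; absorbance read at 600 nm.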
Abeta yeast res = qHTS for compounds that reverse cellular toxicity of Amyloid beta (A-beta) peptide in yeast: Primary Screen | actives 0.063% (n = 410,000) | Potency, µM (titrated, usually from 46.1 µM), most hits filed as activators | yeast expressing A-beta42, growth rescue, OD600, 48 h; response scale: 0% DMSO, 100% iron-clioquinol control; further: nearly all actives have a fitted effect of over 55% in size
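Yeast A-beta toxicity model in growth medium with pinned compounds, 48 h at 30 C; growth read as absorbance at 600 nm. Normalized to FeCl3/clioquinol equimolar mix (positive) and DMSO (negative).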
* = called active by the depositor; i = inactive; ? = inconclusive; nt = no result shown; ! = not active in a repeat; [ ] = another dose, or the depositor's remark. The call rests on the fitted dose curve; in most records, active means well fitted curve in the direction sought with a large enough effect; inconclusive means small, poorly fitted or top-dose-only effect, or another doubt; inactive means no such curve, though single readings can be large; an effect the other way counts as inactive or inconclusive. Potency means the concentration at half of the fitted maximal effect.

SMILES | TDP43 rescue | aSyn yeast inh | FUS suppressor | Abeta yeast res
COc1ccc(Cn2ccc3ccc(-c4ccc5ccn(Cc6ccc(F)cc6)c5c4)cc32)cc1 | nt | nt | i | nt
COc1ccc(C=Nn2c(-c3ccccc3F)n[nH]c2=S)cc1OCc1ccccc1 | nt | nt | i | nt
CN(CC(=O)Nc1ccc(Br)cc1)S(=O)(=O)c1cccc2nsnc12 | 22µM* | nt | i | i
COc1ccc2c(c1)CC/C(=C\c1ccc(C)o1)C2=O | 18µM* | -1% | i | i
Clc1ccc(-c2nc3cnccn3c2NC2CCCC2)cc1 | 13µM* | 0% | i | i
Cc1cccc(Nc2nnc(SCC(=O)Nc3ccccc3[N+](=O)[O-])s2)c1C | 13µM* | 3% | nt | i
O=C(Nc1ccc(Cl)c(Cl)c1)C1CCN(c2ncccn2)CC1 | nt | nt | i | nt
Cc1nc(N)sc1-c1csc(Nc2ccc(Cl)cn2)n1 | -10% | 0% | ? | i
COc1ccc(/C(C)=N\NC(=O)c2ccco2)cc1 | nt | nt | i | nt
O=C(COC(=O)c1ccc([N+](=O)[O-])o1)Nc1ccc(F)cc1 | 16µM* | -7% | i | i
COc1ccc(/C=C2\NC(=S)N(CC3CCCO3)C2=O)c(OC)c1C (stereo unspecified) | 13µM* | -1% | i | i
Cc1ccccc1OC(C)C(=O)Nc1ccc2c(c1)OCCO2 (stereo unspecified) | 11µM* | 6% | i | i
Cc1cc(F)ccc1S(=O)(=O)Nc1ccc2oc3c(c2c1)CC(C)CC3 (stereo unspecified) | 35µM* | nt | i | i
CC(C)CCNS(=O)(=O)c1ccc(N2CCCCS2(=O)=O)cc1 | 16%[9.22 µM] | nt | i | i
C=C(NNC(C)=O)c1ccc(O)cc1 | nt | -2% | nt | nt
COc1ccc(C(=O)OCN2C(=O)c3ccccc3C2=O)cc1 | 10µM* | ? | i | i
Cc1ccc(NC(=O)c2cc(-c3ccc(C)o3)nc3ccccc23)cc1 | ? | 28% | ? | i
COc1cccc(-c2cnc3c(NC(C)=O)cc(-c4ccccc4OC)cn23)c1 | 20µM* | 6% | i | i
O=C(OC12CCCN(C1)/C(=C/c1ccncc1)C2)c1cccc(F)c1 (stereo unspecified) | nt | nt | i | nt
O=Cc1c(Sc2ccccn2)nc2ccccn2c1=O | -14% | 0% | i | i
O=C(CN1C(=O)COc2ccc(S(=O)(=O)Nc3ccccc3)cc21)NCc1ccccc1Cl | ? | nt | i | i
CCCCCCCCN1C(=O)[C@@H](CC(=O)N2CCN(C(=O)C3CC3)CC2)C[C@@]2(C(=O)OC)C1=C[C@H](C(C)C)O[C@@H]2C1CC1 | nt | nt | 28µM* | nt
COc1ccc(CNC(=O)CCC2N=C3c4ccccc4N=C(SCc4cccc(F)c4)N3C2=O)cc1 (stereo unspecified) | -18% | nt | ? | i
Cc1cc(C)c(C#N)c(Sc2nnnn2-c2ccccc2)n1 | 8% | 2% | i | i
Cc1occc1C(=O)n1nnc2ccccc21 | 16µM* | 11% | i | i
SMILES | TDP43 rescue | aSyn yeast inh | FUS suppressor | Abeta yeast res
Cc1c(Cl)cccc1NS(=O)(=O)c1ccc(-c2cnc(C3CC3)o2)cc1 | ? | nt | ? | i
COc1ccc(NC(=O)CCCC(=O)c2ccccc2)cc1OC | -2% | -2% | i | i
C[C@@H]1COc2cc(Br)ccc2S(=O)(=O)N1Cc1cn(CC2CCCCC2)nn1 | nt | nt | i | nt
CC(C)COc1ccc(C(=O)NCC2OCCc3ccccc32)cc1 (stereo unspecified) | 26% | nt | i | i
CCC(C)[C@H]1COCCS(=O)(=O)N1Cc1ccc(Br)cc1 (stereo partly specified) | 35µM* | 11% | i | i
CC(=O)c1c(C)[nH]c(C(=O)OCc2c(F)cccc2Cl)c1C | 9%[9.22 µM] | -1% | i | i
COc1cc(NC(=O)CN(C)S(=O)(=O)c2ccc3[nH]c4c(c3c2)CCCC4)cc(OC)c1OC | 15% | nt | i | i
CC(=O)Nc1cccc(C(=O)OCc2ccc([N+](=O)[O-])cc2)c1 | ? | -1% | i | i
O=C(CCSCc1cccc(Cl)c1)NCCc1ccc(Cl)cc1 | 11µM*! | 2% | i | i
CCCOc1ccc(C(=O)NNC(=S)NC(C)=O)cc1 | 11µM* | 4µM* | i | ?
Cc1cccc(C(=O)Nc2nc3ncccn3c2-c2ccc(F)cc2)c1 | nt | nt | i | nt
COc1ccccc1CCNS(=O)(=O)CCNC(=O)c1ccccc1 | -1% | -2% | i | i
CN(Cc1ccccc1)S(=O)(=O)c1cccc(C(=O)OCc2ccccc2)c1 | nt | nt | i | nt
CCCCN(Cc1ccccc1)C(=O)c1oc(=O)c2ccccc2c1-c1ccc(C)cc1 | -9% | nt | i | i
O=C(Nc1ccc(C(O)(C(F)(F)F)C(F)(F)F)cc1)c1ccc(F)cc1F | nt | nt | i | nt
O=C(Nc1ccccc1)N1CCN(c2ccccc2)CC1 | 8.9µM* | -2% | i | i
CCc1ccccc1S(=O)(=O)Cc1ccc(C(=O)NCCc2ccc(Cl)cc2)o1 | 35µM* | nt | ? | i
Cc1ccccc1OCC(=O)Nc1ccccc1NC(=O)c1ccco1 | 6% | 7% | i | i
Cc1ccc2onc(CC(=O)N3CCN(c4cccc(Cl)c4)CC3)c2c1 | 20µM* | nt | ? | i
CN(C1=C(N2CCOCC2)C(=O)c2ccccc2C1=O)c1ccccc1 | 11µM* | -33% | nt | i
C=CCN1[C@H](Cc2ccccc2)COc2cc(F)ccc2S1(=O)=O | nt | nt | i | nt
CC1=C(C(=O)N(C(C)C)C(C)C)CC(CC(=O)NC2CC2)C(=O)N1Cc1ccc(C(C)(C)C)cc1 (stereo unspecified) | -19% | -1% | i | i
O=C(c1ccccc1)N1c2ncnn2C2(CCCCC2)[C@@H]2CCCC[C@@H]21 | 35µM* | nt | i | i
Cc1sc2ccccc2[n+]1C | nt | -9% | nt | nt
COc1cc(OC)cc(C(=O)Nc2ccc(S(=O)(=O)N3CCCCC3c3cccnc3)cc2)c1 (stereo unspecified) | -7% | nt | ? | i
SMILES | TDP43 rescue | aSyn yeast inh | FUS suppressor | Abeta yeast res
O=Cc1ccc(OC(=O)c2cccnc2)cc1 | -33% | 0% | i | i
O=C1CC(O)(C(F)(F)F)Oc2c1ccc1ccccc21 (stereo unspecified) | 14% | 13µM* | i | i
Nc1ccc(N2CCN(c3ncc(C(F)(F)F)cc3Cl)CC2)c(C(F)(F)F)c1 | 20µM* | -57% | i | i
COc1ccccc1OCCn1cc(/C=N/NC(=O)c2ccncc2)c2ccccc21 | 13µM* | 10% | i | i
COc1cccc2cc(-c3nc4ccccc4o3)c(=O)oc12 | 3.2µM* | 3.2µM* | i | i
COc1ccc(OC)c(/C=C/C(=O)c2ccc3c(c2)OCCO3)c1 | 11µM* | -11% | i | i
COc1ccccc1-c1oc2ccccc2c1C#CCO | -3% | -2% | i | i
Cc1occc1C(=O)Nc1cccc(Cl)c1Cl | 11µM* | -6% | i | i
